Test systems include NCI-H23 lung; NCI-H226 lung; NCI-H322M lung; HOP-62 NSCLC; NCI-H460 lung; HOP-92 NSCLC; NCI-H522 lung; A549/ATCC NSCLC; 786-0 renal; COLO 205 colon; DU-145 prostate; K-562 leukemia; MALME-3M melanoma; MDA-MB-231 breast; RXF 393 renal; SF-268 CNS; SF-295 CNS; SF-539 CNS; UACC-257 melanoma; M14 melanoma.
Common to all, as to assay: NCI-60 one-dose screen, 48 h (100 = growth as untreated, 0 = no growth, -100 = all killed)
Conditions in all cases: 10 µM unless noted

The structures appear in SMILES notation. The panel holds about 83,000 compounds, 20% with a hit somewhere; the sample as a whole holds those more often.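 Activity criterion: percent growth below 10, measured after cells in 96-well plates were exposed to a single compound concentration for 48 hours.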 A number with no mark means an inactive call. Activity calls are given as the source filed them.

In the case of `O=[N+]([O-])c1ccc(Sc2cccc[n+]2[O-])c2nonc12`, the growth was 73.2% in the test with NCI-H23 lung; 102% with NCI-H226 lung; 104% in the test with NCI-H322M lung; 101% in the test on HOP-62 NSCLC; 56.8% in the test with NCI-H460 lung; 96.4% in the test on HOP-92 NSCLC. For the same compound, the growth was -70.8% (active) with NCI-H522 lung; 59% with A549/ATCC NSCLC; 92.6% with 786-0 renal; -67.3% (active) in the test on COLO 205 colon; 50% in the test on DU-145 prostate; -21.7% (active) in the test with K-562 leukemia. The growth was 100% in the test on MALME-3M melanoma; 90.4% with MDA-MB-231 breast; 54.5% in the test on RXF 393 renal; 58.9% in the test on SF-268 CNS; 89.9% with SF-295 CNS; 93.6% in the test on SF-539 CNS. Besides, the figures for the growth with UACC-257 melanoma and in the test on M14 melanoma were 91.5% and 71.3%, respectively.
As for `CC(=O)c1nc(Nc2ccc(C)cc2)sc1C`, the growth was 90.9% in the test with NCI-H23 lung; 81.7% in the test on NCI-H226 lung; -98.9% (active) in the test on NCI-H322M lung; 85.7% in the test on HOP-62 NSCLC; 104% in the test with NCI-H460 lung; 73.2% in the test on HOP-92 NSCLC. Also, the growth in the test with NCI-H522 lung is 86.9%; in the test on A549/ATCC NSCLC, 96.7%; in the test on 786-0 renal it was 98.1%; with COLO 205 colon, 105%; in the test on DU-145 prostate, 102%; in the test on K-562 leukemia, 97.6%. Besides, the growth in the test on MALME-3M melanoma is 113%; in the test with MDA-MB-231 breast, 91.3%; in the test on RXF 393 renal, 96.2%; with SF-268 CNS it was 91%; in the test on SF-295 CNS it was 104%; in the test on SF-539 CNS, 101%. The values for the growth with UACC-257 melanoma and in the test on M14 melanoma were 92.1% and 97.1%, respectively.
Take `O=C(/C=C/c1c(Cl)nc2sccn12)c1ccc(F)c(F)c1`: the growth with NCI-H23 lung was 67%; in the test with NCI-H226 lung, 73.2%; in the test on NCI-H322M lung, 93.1%; in the test on HOP-62 NSCLC, 79.8%; with NCI-H460 lung it was 79.5%; in the test on HOP-92 NSCLC, 50.6%. The growth in the test on NCI-H522 lung is 66.5%; with A549/ATCC NSCLC, 80.3%; in the test on 786-0 renal, 84.7%; with COLO 205 colon, 93%; in the test on DU-145 prostate it was 96.1%; with K-562 leukemia it was 48.1%. The growth is 113% with MALME-3M melanoma; 81.8% with MDA-MB-231 breast; 69.7% in the test with RXF 393 renal; 81.4% with SF-268 CNS; 91.9% in the test with SF-295 CNS; 96.5% with SF-539 CNS. Moreover, the growth is 73.9% in the test on UACC-257 melanoma and 87.2% in the test with M14 melanoma.
On to `Oc1c(CN2CCCC2)cc(COCc2ccc(Br)cc2)c2cccnc12`, for which the growth in the test with NCI-H23 lung is 20.7%; in the test on NCI-H226 lung, -0.576% (active); in the test with NCI-H322M lung, -5.34% (active); in the test with HOP-62 NSCLC it was -4.92% (active); in the test on NCI-H460 lung, -21.8% (active); with HOP-92 NSCLC, 27.6%. Further, the growth with NCI-H522 lung was -45% (active); in the test with A549/ATCC NSCLC, 4.92% (active); in the test with 786-0 renal it was -8.02% (active); in the test on COLO 205 colon, 39.1%; in the test with DU-145 prostate, 22.7%; in the test on K-562 leukemia, 8.51% (active). The growth is -3.92% (active) with MALME-3M melanoma; 5.06% (active) in the test with MDA-MB-231 breast; 20% in the test with RXF 393 renal; 10.8% in the test on SF-268 CNS; 13% in the test with SF-295 CNS; -23.5% (active) in the test on SF-539 CNS. The growth with UACC-257 melanoma is -29.5% (active); in the test on M14 melanoma, -3.51% (active).
Consider `COC(=O)[C@]12CC[C@@H](C)[C@H](C)[C@@H]1C1=CC[C@@H]3[C@@]4(C)C(C=O)=C[C@@](C)(COS(C)(=O)=O)C4[C@H](O)C[C@@]3(C)[C@]1(C)CC2` (stereo not given in full), for which the growth with NCI-H23 lung was -50.1% (active); with NCI-H226 lung it was -67.2% (active); with NCI-H322M lung it was -1.44% (active); in the test on HOP-62 NSCLC it was -63.6% (active); in the test with NCI-H460 lung it was -58.2% (active); in the test with HOP-92 NSCLC, -74.3% (active). The growth was -82.6% (active) in the test with NCI-H522 lung; -67.1% (active) in the test on A549/ATCC NSCLC; -91.5% (active) with 786-0 renal; -70.8% (active) in the test with COLO 205 colon; -93.6% (active) in the test with DU-145 prostate; 1.48% (active) with K-562 leukemia. Further, the growth with MALME-3M melanoma was -78.6% (active); in the test on MDA-MB-231 breast, -74.9% (active); in the test with RXF 393 renal, -96.4% (active); in the test with SF-268 CNS, -74.4% (active); with SF-295 CNS, -87.3% (active); in the test with SF-539 CNS, -89.6% (active). The growth in the test on UACC-257 melanoma was -82.2% (active); with M14 melanoma it was -59.9% (active).
As for `CC(C)=C[C@@H]1c2c(c3ccccc3n(C)c2=O)O[C@H]2c3c(c4ccccc4n(C)c3=O)OC(C)(C)[C@@H]12`, the growth in the test on NCI-H23 lung was 99.6%; in the test with NCI-H226 lung, 101%; with NCI-H322M lung it was 112%; in the test with HOP-62 NSCLC it was 115%; in the test with NCI-H460 lung, 75.3%; in the test with HOP-92 NSCLC, -4.59% (active). In addition, the growth in the test on NCI-H522 lung was 53.4%; in the test with A549/ATCC NSCLC it was 89.3%; in the test with 786-0 renal it was 93.5%; in the test with COLO 205 colon, 95.3%; in the test on DU-145 prostate, 106%; in the test with K-562 leukemia it was 56.1%. In addition, the growth was 99.4% with MALME-3M melanoma; 85.8% with MDA-MB-231 breast; 88.9% in the test on RXF 393 renal; 86.1% with SF-268 CNS; 65.5% with SF-295 CNS; 81.2% in the test with SF-539 CNS. Besides, the growth in the test with UACC-257 melanoma is 82.2%; with M14 melanoma, 98.9%.
For the compound `COC(=O)c1ccc(CSc2nnc(-c3c(C)nc4ccc(C)cn34)o2)cc1`, the growth in the test with NCI-H23 lung was 85.9%; in the test on NCI-H226 lung it was 95.2%; in the test on NCI-H322M lung it was 98.2%; in the test on HOP-62 NSCLC it was 89.6%; in the test with NCI-H460 lung, 109%; in the test with HOP-92 NSCLC, 92%. In addition, the growth with NCI-H522 lung was 83.5%; in the test with A549/ATCC NSCLC, 103%; in the test with 786-0 renal, 91.8%; in the test with COLO 205 colon it was 117%; in the test with DU-145 prostate, 106%; with K-562 leukemia, 82.6%. The growth was 111% with MALME-3M melanoma; 84.1% with MDA-MB-231 breast; 97% in the test with RXF 393 renal; 102% in the test on SF-268 CNS; 105% in the test with SF-295 CNS; 103% in the test with SF-539 CNS. In addition, the values for the growth in the test with UACC-257 melanoma and in the test on M14 melanoma were 116% and 105%, respectively.
With `Cn1c(=O)c2[nH]c(NN)nc2n(C)c1=O`, the growth is 107% in the test with NCI-H23 lung; 106% in the test with NCI-H226 lung; 118% in the test with NCI-H322M lung; 120% with HOP-62 NSCLC; 101% in the test on NCI-H460 lung; 95.7% with HOP-92 NSCLC. In addition, the growth in the test on NCI-H522 lung is 99.9%; in the test with A549/ATCC NSCLC, 106%; with 786-0 renal, 98.7%; in the test with COLO 205 colon it was 109%; in the test with DU-145 prostate, 123%; in the test on K-562 leukemia it was 100%. Besides, the growth with MALME-3M melanoma was 135%; with MDA-MB-231 breast, 116%; in the test with RXF 393 renal, 123%; with SF-268 CNS it was 108%; in the test on SF-295 CNS it was 108%; in the test on SF-539 CNS, 111%. In addition, the growth with UACC-257 melanoma is 119%; in the test with M14 melanoma, 102%.

The values above are taken from PubChem BioAssay (NCI).
